# According to PubChem BioAssay AID504534 (National Center for Advancing Translational Sciences (NCATS), 2011):
# Results filed as inconclusive are left out. The source made the active and inactive calls. Calls come from the whole dose curve; as a rule, active = well fitted curve in the direction sought with a large enough effect; inconclusive = small, poorly fitted or top-dose-only effect, or another doubt; inactive = no such curve, though single readings can be large or run the other way.
# Assay: Secondary Assay for Inhibitors of Human Cdc-like kinase 4 (Clk4): HEK-293 Cell Viability Assay;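 note: % of control where 0% means no effect; cytotoxic hits lower the ATP light signal so activity reflects loss of viability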
# Conditions: HEK-293 viability, ATP luminescence (CellTiter-Glo), 24/48 h; series mostly up to 46.1 µM; activity change, negative = cytotoxicity: at the top concentration
# Procedure, shortened: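 Cytotoxicity was measured as ATP luminescence (CellTiter-Glo) after 24 or 48 h compound exposure at 37 degrees C. HEK-293 cells in MEM with 10% FBS had been seeded 4 h earlier.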
Compound,"activity change, negative = cytotoxicity",Potency
Cn1ccc2cc(-c3ccc4ncnc(NCc5cccs5)c4c3)ccc21,-25.3% (inactive),
Cc1csc(CNc2ncnc3ccc(-c4ccc5c(c4)OCO5)cc23)n1,-28.3% (inactive),
c1coc(-c2ccc3ncnc(NCc4cccs4)c3c2)c1,-9.79% (inactive),
CCN(CCc1cn(C)cn1)c1ncnc2ccc(-c3ccc4c(c3)OCO4)cc12,-6.06% (inactive),
Cc1csc(CNc2ncnc3ccc(-c4cccc(Cl)c4)cc23)c1,-36.3% (inactive),
CCN1/C(=C/C(C)=O)Sc2ccc(OC)cc21,-13.9% (inactive),
COc1cccc(-c2ccc3ncnc(NCc4cccc(F)c4)c3c2)c1,-5.1% (inactive),
CCOC(=O)c1ccc(-c2ccc3ncnc(NCc4ncc[nH]4)c3c2)o1,-9.91% (inactive),
Clc1ccccc1-c1ccc2ncnc(NCc3cccnc3)c2c1,11.7% (inactive),
CCOC(=O)c1ccoc1-c1ccc2ncnc(NCc3ncc[nH]3)c2c1,-11.2% (inactive),
c1nc(NCCc2cnc[nH]2)c2cc(-c3ccoc3)ccc2n1,5.81% (inactive),
COc1cccc(-c2ccc3ncnc(NCc4cc(C)cs4)c3c2)c1,-9.21% (inactive),
c1nc(NCc2ccc3c(c2)OCO3)c2cc(-c3ccc4c(c3)OCCO4)ccc2n1,-9.9% (inactive),
Clc1cccc(-c2ccc3ncnc(NCc4cccnc4)c3c2)c1,-22.8% (inactive),
C#Cc1cccc(Nc2ncnc3cc(OCCOC)c(OCCOC)cc23)c1,-11.6% (inactive),
O=C(O)c1ccc(-c2ccc3ncnc(NCCc4cnc[nH]4)c3c2)o1,0.179% (inactive),
Cc1ccc(CNc2ncnc3ccc(-c4ccc5c(c4)OCO5)cc23)s1,-28.5% (inactive),
Cn1ccc2cc(-c3ccc4ncnc(NCc5cccnc5)c4c3)ccc21,5.41% (inactive),
c1nc(NCc2ccoc2)c2cc(-c3ccc4c(c3)OCO4)ccc2n1,-18.3% (inactive),
Clc1cccc(-c2ccc3ncnc(NCc4cccs4)c3c2)c1,-15% (inactive),
CN(Cc1ccco1)c1ncnc2ccc(-c3ccoc3)cc12,-9.24% (inactive),
Cc1ccc(CNc2ncnc3cc(-c4ccc5c(c4)OCO5)ccc23)o1,-17.4% (inactive),
Cc1csc(CNc2ncnc3ccc(-c4ccoc4)cc23)c1,-15.6% (inactive),
Cc1occc1-c1ccc2ncnc(NCc3ncc[nH]3)c2c1,-0.463% (inactive),
Cc1csc(CNc2ncnc3ccc(-c4ccc(C(=O)O)o4)cc23)n1,7.98% (inactive),
c1csc(CNc2ncnc3ccc(-c4ccc5c(c4)OCO5)cc23)c1,,inactive
